# Source: PubChem BioAssay
# pPAFAH FP inh = pPAFAH (human) enzyme inhibition | recombinant pPAFAH, FP-rhodamine probe fluorescence polarization | inhibition, % at 3.39 µM | 330,000 tested, 1.5% active | AID 463082;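 active = inhibition above the mean inhibition across the screen plus 3 SD, cut at about 25% in these data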;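 also: inhibitors block binding of the rhodamine activity-based probe so polarization drops; 0% = enzyme with DMSO and 100% = wells lacking pPAFAH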
# Target sequence (Q13093 whole entry, looked up): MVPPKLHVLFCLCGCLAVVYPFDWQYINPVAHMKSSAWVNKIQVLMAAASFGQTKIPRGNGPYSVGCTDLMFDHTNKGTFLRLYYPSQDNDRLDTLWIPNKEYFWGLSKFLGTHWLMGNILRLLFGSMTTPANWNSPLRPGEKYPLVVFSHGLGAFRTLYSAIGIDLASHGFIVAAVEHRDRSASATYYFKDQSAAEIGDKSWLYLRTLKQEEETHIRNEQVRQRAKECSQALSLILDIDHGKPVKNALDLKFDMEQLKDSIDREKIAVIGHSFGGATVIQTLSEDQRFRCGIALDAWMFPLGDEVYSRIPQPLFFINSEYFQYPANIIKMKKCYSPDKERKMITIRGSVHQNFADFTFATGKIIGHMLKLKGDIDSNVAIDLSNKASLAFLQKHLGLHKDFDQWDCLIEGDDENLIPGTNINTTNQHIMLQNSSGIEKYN
# PAFAH1B3 FP inh = PAFAH1B3 (human) inhibition | AID 492972 | recombinant PAFAH1B3, FP-rhodamine probe, fluorescence polarization | Q15102 | inhibition, % at 3.39 µM | 340,000 tested, 0.28% active;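 active = inhibition above the screen-wide average of all tested compounds plus 3 SD, cut at about 25% in these data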;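 also: 0% = enzyme with DMSO only and 100% = wells lacking PAFAH1B3 protein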
# PAFAH2 inh = inhibitors of human PAFAH2; 340,000 tested, 0.99% active; recombinant PAFAH2, FP-rhodamine activity probe, fluorescence polarization; inhibition, % at 3.39 µM; Q99487; AID 492956;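 active = inhibition above the mean over all tested compounds plus 3 SD, cut at about 30% in these data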;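 also: inhibitors block probe labeling of enzyme so polarization drops; 0% = enzyme with DMSO and 100% = wells lacking PAFAH2 protein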
# PP5 inh = blocks human protein phosphatase 5 activity; 320,000 tested, 0.18% active; P53041; purified PP5c, OMFP substrate fluorescence; inhibition, % at 6.7 µM;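 active = inhibition above the campaign's mean inhibition across all tested compounds plus 3 SD, cut at about 9.5% in these data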;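 also: 0% = DMSO only and 100% = 100 µM cantharidin control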
# CTSL1 counter = cathepsin L1 inhibition, PFM18AAP counter-screen. recombinant F. hepatica cathepsin L1, Z-Leu-Arg-MCA fluorescence. inhibition, % at 5.96 µM. 300,000 tested, 0.49% active. AID 1906;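 active = inhibition above the mean of all tested compounds plus 3 SD, set per screening campaign, cut at about 17% in these data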;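 also: 0% = plate median of test compound wells and 100% = 1 µM Z-Phe-Ala-diazomethylketone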
# PAFAH1B2 FP inh = inhibitors of human PAFAH1B2; P68402; recombinant PAFAH1B2, FP-rhodamine activity probe, fluorescence polarization; inhibition, % at 3.39 µM; 340,000 tested, 1.2% active; AID 492953;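 active = inhibition above the mean of all tested compounds plus 3 SD, cut at about 24% in these data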;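 also: 0% = enzyme with DMSO and 100% = wells lacking PAFAH1B2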
# Numbers without * were called inactive; · = no result shown. An excerpt weighted towards active compounds, which were near 3% of everything screened.
SMILES,pPAFAH FP inh,PAFAH1B3 FP inh,PAFAH2 inh,PP5 inh,CTSL1 counter,PAFAH1B2 FP inh
N#Cc1ccc(C(=O)Nc2ccc([N+](=O)[O-])cc2)c(F)c1,3,1,0,1,2,-3
COc1ccc(Cl)cc1NC(=O)CN(C)C(=O)c1ccc(N2CCCCCC2)c([N+](=O)[O-])c1,6,1,-1,2,3,2
Cc1cccc(S(=O)(=O)Nc2cccc3c2C(=O)c2ccccc2-3)c1,5,2,5,-2,6,6
NC(=O)CN1C(=O)C(O)(CC(=O)/C=C\C=C\c2ccccc2)c2ccccc21 (configuration not stated),5,3,5,1,3,3
CC1CCN(S(=O)(=O)c2cccc(C(N)=O)c2)CC1,-1,0,2,0,-4,26*
CCOc1ccc(N2C(=O)C(c3ccccc3)=C(c3nc4ccccc4s3)C2NC(C)=O)cc1 (configuration not stated),26*,4,-6,-1,0,-1
O=C(CSc1nc2ccccc2n1CC(=O)N1CCCC1)N1CCN(C(=O)c2ccco2)CC1,-3,-2,4,1,27*,2
CCc1ccc(C2CC(c3ccc(C)cc3)Nc3nc(N)nn32)cc1 (configuration not stated),-7,1,3,-2,2,25*
O=C(O)c1cccc(N/N=C/c2ccc(F)c(F)c2)c1,9,1,3,0,1,-1
CNS(=O)(=O)c1cccc(C(=O)OCC(=O)C23CC4CC(CC(C4)C2)C3)c1,6,1,46*,0,0,30*
COc1ccc2c(c1)c(/C=N/Nc1ccc(C(=O)O)cc1)c(C)n2C,25*,8,6,0,1,3
Cc1nn(CC(=O)NCCCN2CCCC2=O)c(C)c1[N+](=O)[O-],-1,·,·,·,·,·
O=C(Cc1ccc(Cl)cc1)NNC(=O)C(=O)NC1CCCCC1,5,2,7,·,·,27*
O=C(CSCc1ccc(Br)cc1)N1CCOCC1,5,3,5,-3,0,26*
O=C(O)c1cccc(-n2cccc2/C=C2/NC(=O)N(c3ccc(Cl)cc3)C2=O)c1,·,36*,72*,·,·,28*
CC(C)C[C@H](NC(=O)C1(c2ccccc2)CCN(C(=O)OC(C)(C)C)CC1)C(=O)N1CCC[C@H]1C(=O)O,4,11,2,1,41*,4
CC(=O)Nc1ccc(NC(=O)CSc2nnc(-c3ccco3)o2)cc1,-4,4,-12,-3,5,1
COc1ccc2nc3cccc(OC)c3nc2c1,22,16,6,1,19*,10
CCCCNC(=O)c1ccc(CS(=O)(=O)Cc2ccccc2F)o1,25*,6,-1,-1,-2,9
O=C(NCCc1ccc(Cl)cc1)C1CCN(C(=O)c2ccc(F)cc2)CC1,3,8,9,0,1,7
Cc1c2cc(O)c(=O)cc-2oc2cc(O)c(O)cc12,78*,89*,96*,-13,-15,85*
CCOC(CNC(=O)C(=O)Nc1cc2c3c(c1)CCC(=O)N3CCC2)OCC,5,13,-5,0,1,1
O=C(CNC(=O)c1cccc(Br)c1)N/N=C/c1cc(Br)cc(Br)c1O,13,7,11,3,-2,31*
O=S(=O)(NCCc1ccccc1)c1cccc(S(=O)(=O)N2CCOCC2)c1,22,12,6,-1,-4,9
CC(=O)Nc1ccc(N2C(=O)c3cccc4c(O)ccc(c34)C2=O)cc1,20,18,22,-8,1,22
SMILES,pPAFAH FP inh,PAFAH1B3 FP inh,PAFAH2 inh,PP5 inh,CTSL1 counter,PAFAH1B2 FP inh
COc1ccccc1NC(=O)COC(=O)C12CC3CC(CC(Br)(C3)C1)C2,3,16,0,·,·,30*
CCC1CCCCN1CCCNC(=O)Cn1ncn2nc(-c3ccc(OC)cc3)cc2c1=O (configuration not stated),-1,10,0,3,-5,0
CC(=O)c1coc2c1cc(O)c1ccccc12,2,2,-1,0,0,-2
Cc1cc2oc(C(=O)N3CCN(Cc4ccccc4)CC3)c(C)c2cc1C,26*,0,1,2,-3,5
Cc1ccc(C(C(=O)NCC2CCCO2)N(C(=O)c2snc(C(N)=O)c2N)c2ccccc2F)o1 (configuration not stated),-6,13,-3,2,19*,1
COc1ccccc1NC(=O)C1CCN(C(=O)NCc2ccccc2)CC1,32*,8,6,3,1,5
CC(=O)Nc1ccc(C(=O)CN2CCN(c3ccccc3)CC2)cc1,1,-5,3,0,0,-3
COc1ccc(N2C(=O)C(Cl)=C(Nc3ccccc3OC)C2=O)cc1,8,8,4,1,1,6
COc1ccc(CCC(=O)Nc2ccc(S(=O)(=O)N3CCCC3)cc2)cc1OC,-2,3,3,0,·,-2
CCOC(=O)c1ccc(NC(C)=O)c([N+](=O)[O-])c1,4,2,3,0,4,4
CCCCn1c(N)c(N(CCOC)C(=O)c2c(CC)noc2C)c(=O)[nH]c1=O,1,7,1,0,·,-3
COc1ccc(OC)c(NC(=O)C2CC(C)=C(C)CC2C(=O)O)c1 (configuration not stated),4,-2,-5,-1,0,4
O=c1c2ccccc2nc(COc2ccccc2)n1/N=C/c1cc([N+](=O)[O-])ccc1O,26*,6,-12,0,6,-1
CCCN1CCc2c(sc(NC(=O)CCS(=O)(=O)c3ccccc3)c2C(=O)OC)C1,5,2,6,3,27*,2
COc1ccc(NS(=O)(=O)c2cccc(C(=O)N3CCCCCC3)c2)cc1,31*,9,-1,-1,-15,8
O=C(O)CCN1C(=O)C2C3CC(C2C1=O)C1C(c2ccccc2)c2sc(=O)n(-c4ccccc4)c2SC31 (configuration not stated),4,4,2,2,-3,11
CCN1CCN(C2=C(NS(=O)(=O)c3ccc(C)cc3)C(=O)c3ccccc3C2=O)CC1,0,6,-2,1,4,8
Cc1c(CNC(=O)C2CC2)c(-n2cccc2)n(Cc2ccccc2)c1C,-3,4,5,0,1,-1
CC[C@@H]1C/C=C\Cc2ccccc2[C@H](C(=O)C[C@H](O)CC(C)=O)OC1=O,-1,5,1,·,·,4
